# Test results as given in PubChem BioAssay (NCI).
# The panel holds about 79,000 compounds, 15% with a hit somewhere; the sample as a whole holds those more often. Unmarked numbers belong to inactive results. The source made the active and inactive calls. Cut-off read from the data, not from the text of the source: active = growth inhibition above about 70%; inactive = the rest.
# Key:
# [1] = NCI Yeast Anticancer Drug Screen. Data for the mlh1 strain (AID 171);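 note: 0% = growth of vehicle-treated control cultures of the same strain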; conditions: S. cerevisiae mlh1 strain growth inhibition, stronger effect = higher value
# Procedure, shortened: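 Read-out: growth inhibition versus vehicle controls. Strain: engineered yeast with a defined DNA repair or cell cycle defect, compound-treated.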
# [2] = NCI Yeast Anticancer Drug Screen. Data for the sgs1 strain (AID 173);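 note: 0% = growth of vehicle-only control cultures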; conditions: S. cerevisiae sgs1 mutant, stronger effect = higher value
# Procedure, shortened: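 Read-out: yeast growth inhibition relative to vehicle controls, following compound exposure of a strain with a defined DNA repair/cell cycle alteration.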
# [3] = NCI Yeast Anticancer Drug Screen. Data for the mlh1 rad18 strain (AID 175); conditions: S. cerevisiae mlh1 rad18 strain growth inhibition, stronger effect = higher value
# Procedure, shortened: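 Yeast w/ defined DNA-repair lesions; compound exposure; growth vs vehicle controls → % inhibition.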
# [4] = NCI Yeast Anticancer Drug Screen. Data for the rad52 strain (AID 147);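 note: 0% = growth of vehicle-treated control cultures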; conditions: S. cerevisiae rad52 mutant growth inhibition, stronger effect = higher value
# Procedure, shortened: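 Read-out: growth inhibition versus vehicle-treated controls. Cells were a DNA repair-deficient yeast strain treated with compounds.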
# [5] = NCI Yeast Anticancer Drug Screen. Data for the wt1 strain (AID 149);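 note: 0% = growth of vehicle-treated wt1 cultures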; conditions: S. cerevisiae wt1 strain (SPY 50644) growth inhibition, stronger effect = higher value
# Procedure, shortened: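 Yeast wt1 strain exposed to compounds; growth inhibition measured relative to vehicle-treated controls.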
# [6] = NCI Yeast Anticancer Drug Screen. Data for the rad50EPP+ strain (AID 151);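 note: 0% = growth of vehicle-treated control cultures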; conditions: S. cerevisiae rad50 mutant strain, stronger effect = higher value
# Procedure, shortened: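 Growth inhibition read against vehicle controls in rad50EPP+ yeast, a strain altered in DNA damage repair, after compound exposure.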
# [7] = NCI Yeast Anticancer Drug Screen. Data for the mgt1 strain (AID 153); conditions: S. cerevisiae mgt1 mutant growth inhibition, stronger effect = higher value
# Procedure, shortened: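 mgt1 yeast grown with test compound; read-out is growth inhibition versus vehicle-treated cultures.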
# [8] = NCI Yeast Anticancer Drug Screen. Data for the rad50 strain (AID 155);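 note: 0% = growth of vehicle-only cultures of the same strain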; conditions: S. cerevisiae rad50 strain growth inhibition, stronger effect = higher value
# Procedure, shortened: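 Yeast carrying a defined DNA repair defect were exposed to test compounds, and growth was compared with vehicle-treated controls to give percent inhibition.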
# [9] = NCI Yeast Anticancer Drug Screen. Data for the mec2-1 strain (AID 157); conditions: S. cerevisiae mec2-1 strain, stronger effect = higher value
# Procedure, shortened: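 Yeast mec2-1 mutant treated with compound. Readout: growth inhibition vs vehicle controls.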
# [10] = NCI Yeast Anticancer Drug Screen. Data for the rad14 strain (AID 159);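 note: 0% = growth of vehicle-treated control cultures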; conditions: S. cerevisiae rad14 strain growth inhibition, stronger effect = higher value
# Procedure, shortened: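 Yeast cells carrying a defined DNA-repair defect were exposed to compounds, and growth inhibition was calculated relative to vehicle-treated control cultures.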
# [11] = NCI Yeast Anticancer Drug Screen. Data for the sgs1 mgt1 strain (AID 161);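 note: 0% = growth of cultures given vehicle only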; conditions: S. cerevisiae sgs1 mgt1 strain, stronger effect = higher value
# Procedure, shortened: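 Test agents were incubated with a DNA-repair-mutant yeast strain. Growth was then read and compared against vehicle-treated controls.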
# [12] = NCI Yeast Anticancer Drug Screen. Data for the cln2 rad14 strain (AID 165);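 note: 0% = growth equal to vehicle treated cultures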; conditions: S. cerevisiae cln2 rad14 strain, stronger effect = higher value
# Procedure, shortened: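 cln2 rad14 yeast strain; compound exposure; growth inhibition read vs vehicle controls.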
# [13] = NCI Yeast Anticancer Drug Screen. Data for the bub3 strain (AID 167); conditions: S. cerevisiae bub3 mutant strain, stronger effect = higher value
# Procedure, shortened: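 Compounds were applied to a genetically altered yeast strain carrying a cell-cycle control defect. Growth inhibition was scored against vehicle-treated controls.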
# [14] = NCI Yeast Anticancer Drug Screen. Data for the wt2 strain (AID 169);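 note: 0% = growth of vehicle-treated yeast cultures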; conditions: S. cerevisiae wt2 strain growth inhibition, stronger effect = higher value
# Procedure, shortened: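 Read-out: growth inhibition versus vehicle-treated control cultures after compound exposure of the yeast strain.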
# [15] = NCI Yeast Anticancer Drug Screen. Data for the rad18 strain (AID 177); conditions: S. cerevisiae rad18 mutant growth inhibition, stronger effect = higher value
# Procedure, shortened: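 Readout: growth inhibition vs vehicle controls. Cells: genetically altered yeast strain, DNA repair defect.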
# [16] = at 5.0 µM (retest, dose inferred, filed as 0.5)
# [17] = at 50.0 µM (retest, dose inferred, filed as 5.0)
smiles,measurement,setting,value
CCCC/C=C/C(CC)(C(=O)OCC)C(=O)OCC,growth inhibition,[1]; at 1.2 µM,-3%
same,growth inhibition,[1]; at 3.7 µM,-6%
same,growth inhibition,[1]; at 11.0 µM,-5%
same,growth inhibition,[1]; at 33.0 µM,-2%
same,growth inhibition,[1]; at 100.0 µM,5%
same,growth inhibition,[2]; at 1.2 µM,-2%
same,growth inhibition,[2]; at 3.7 µM,1%
same,growth inhibition,[2]; at 11.0 µM,0%
same,growth inhibition,[2]; at 33.0 µM,0%
same,growth inhibition,[2]; at 100.0 µM,5%
same,growth inhibition,[3]; [16],7%
same,growth inhibition,[3]; [17],36%
same,growth inhibition,[3]; at 50.0 µM,-8.65%
BrCC[P+](c1ccccc1)(c1ccccc1)c1ccccc1,growth inhibition,[4]; at 1.2 µM,-39%
same,growth inhibition,[4]; at 3.7 µM,-45%
same,growth inhibition,[4]; at 11.0 µM,58%
same,growth inhibition,[4]; at 33.0 µM,94% (active)
same,growth inhibition,[4]; at 100.0 µM,96% (active)
same,growth inhibition,[5]; at 1.2 µM,-60%
same,growth inhibition,[5]; at 3.7 µM,-56%
same,growth inhibition,[5]; at 11.0 µM,-4%
same,growth inhibition,[5]; at 33.0 µM,96% (active)
same,growth inhibition,[5]; at 100.0 µM,98% (active)
same,growth inhibition,[6]; at 1.2 µM,-44%
same,growth inhibition,[6]; at 3.7 µM,-47%
same,growth inhibition,[6]; at 11.0 µM,19%
same,growth inhibition,[6]; at 33.0 µM,88% (active)
same,growth inhibition,[6]; at 100.0 µM,95% (active)
same,growth inhibition,[7]; at 1.2 µM,-61%
same,growth inhibition,[7]; at 3.7 µM,-53%
same,growth inhibition,[7]; at 11.0 µM,-7%
same,growth inhibition,[7]; at 33.0 µM,94% (active)
same,growth inhibition,[7]; at 100.0 µM,98% (active)
same,growth inhibition,[8]; at 1.2 µM,-36%
same,growth inhibition,[8]; at 3.7 µM,-30%
same,growth inhibition,[8]; [16],19%
same,growth inhibition,[8]; at 11.0 µM,54%
same,growth inhibition,[8]; at 33.0 µM,94% (active)
same,growth inhibition,[8]; [17],97% (active)
same,growth inhibition,[8]; at 50.0 µM,84.7% (active)
same,growth inhibition,[8]; at 100.0 µM,95% (active)
same,growth inhibition,[9]; at 1.2 µM,-74%
same,growth inhibition,[9]; at 3.7 µM,-63%
same,growth inhibition,[9]; [16],16%
same,growth inhibition,[9]; at 11.0 µM,14%
same,growth inhibition,[9]; at 33.0 µM,95% (active)
same,growth inhibition,[9]; [17],98% (active)
same,growth inhibition,[9]; at 50.0 µM,90.2% (active)
same,growth inhibition,[9]; at 100.0 µM,97% (active)
same,growth inhibition,[10]; at 1.2 µM,-32%
same,growth inhibition,[10]; at 3.7 µM,-52%
same,growth inhibition,[10]; at 11.0 µM,-16%
same,growth inhibition,[10]; at 33.0 µM,94% (active)
same,growth inhibition,[10]; at 100.0 µM,97% (active)
same,growth inhibition,[11]; [16],49%
same,growth inhibition,[11]; [17],99% (active)
same,growth inhibition,[11]; at 50.0 µM,87% (active)
same,growth inhibition,[12]; [16],43%
same,growth inhibition,[12]; [17],98% (active)
same,growth inhibition,[12]; at 50.0 µM,73.8% (active)
same,growth inhibition,[13]; at 1.2 µM,-70%
same,growth inhibition,[13]; at 3.7 µM,-32%
same,growth inhibition,[13]; [16],47%
same,growth inhibition,[13]; at 11.0 µM,32%
same,growth inhibition,[13]; at 33.0 µM,93% (active)
same,growth inhibition,[13]; [17],98% (active)
same,growth inhibition,[13]; at 50.0 µM,87.8% (active)
same,growth inhibition,[13]; at 100.0 µM,97% (active)
same,growth inhibition,[14]; at 1.2 µM,-15%
same,growth inhibition,[14]; at 3.7 µM,-5%
same,growth inhibition,[14]; at 11.0 µM,15%
same,growth inhibition,[14]; at 33.0 µM,88% (active)
same,growth inhibition,[14]; at 100.0 µM,95% (active)
same,growth inhibition,[1]; at 1.2 µM,-38%
same,growth inhibition,[1]; at 3.7 µM,-70%
same,growth inhibition,[1]; at 11.0 µM,28%
same,growth inhibition,[1]; at 33.0 µM,93% (active)
same,growth inhibition,[1]; at 100.0 µM,97% (active)
same,growth inhibition,[2]; at 1.2 µM,-35%
same,growth inhibition,[2]; at 3.7 µM,-56%
same,growth inhibition,[2]; at 11.0 µM,-40%
same,growth inhibition,[2]; at 33.0 µM,89% (active)
same,growth inhibition,[2]; at 100.0 µM,94% (active)
same,growth inhibition,[3]; [16],5%
same,growth inhibition,[3]; [17],96% (active)
same,growth inhibition,[3]; at 50.0 µM,83.6% (active)
same,growth inhibition,[15]; at 1.2 µM,-59%
same,growth inhibition,[15]; at 3.7 µM,-42%
same,growth inhibition,[15]; at 11.0 µM,54%
same,growth inhibition,[15]; at 33.0 µM,95% (active)
same,growth inhibition,[15]; at 100.0 µM,95% (active)
CC(C(=O)N1C(=O)N(C(=O)[C@H](C)C(O)c2ccccc2)[C@H](c2ccccc2)[C@H]1c1ccccc1)[C@@H](O)c1ccccc1 (some centres undefined),growth inhibition,[4]; at 1.2 µM,-1%
same,growth inhibition,[4]; at 3.7 µM,-2%
same,growth inhibition,[4]; at 11.0 µM,11%
same,growth inhibition,[4]; at 33.0 µM,37%
same,growth inhibition,[4]; at 100.0 µM,62%
same,growth inhibition,[5]; at 1.2 µM,1%
same,growth inhibition,[5]; at 3.7 µM,-1%
same,growth inhibition,[5]; at 11.0 µM,-2%
same,growth inhibition,[5]; at 33.0 µM,17%
same,growth inhibition,[5]; at 100.0 µM,36%
same,growth inhibition,[6]; at 1.2 µM,-4%
same,growth inhibition,[6]; at 3.7 µM,-4%
same,growth inhibition,[6]; at 11.0 µM,-1%
same,growth inhibition,[6]; at 33.0 µM,-3%
same,growth inhibition,[6]; at 100.0 µM,-11%
same,growth inhibition,[7]; at 1.2 µM,-6%
same,growth inhibition,[7]; at 3.7 µM,-9%
same,growth inhibition,[7]; at 11.0 µM,4%
same,growth inhibition,[7]; at 33.0 µM,25%
same,growth inhibition,[7]; at 100.0 µM,59%
same,growth inhibition,[8]; at 1.2 µM,-7%
same,growth inhibition,[8]; at 3.7 µM,-15%
same,growth inhibition,[8]; [16],-5%
same,growth inhibition,[8]; at 11.0 µM,-9%
same,growth inhibition,[8]; at 33.0 µM,41%
same,growth inhibition,[8]; [17],39%
same,growth inhibition,[8]; at 50.0 µM,80.1% (active)
same,growth inhibition,[8]; at 100.0 µM,56%
same,growth inhibition,[9]; at 1.2 µM,-5%
same,growth inhibition,[9]; at 3.7 µM,-1%
same,growth inhibition,[9]; [16],-14%
same,growth inhibition,[9]; at 11.0 µM,8%
same,growth inhibition,[9]; at 33.0 µM,33%
same,growth inhibition,[9]; [17],51%
same,growth inhibition,[9]; at 50.0 µM,73.2% (active)
same,growth inhibition,[9]; at 100.0 µM,55%
same,growth inhibition,[10]; at 1.2 µM,-7%
same,growth inhibition,[10]; at 3.7 µM,-12%
same,growth inhibition,[10]; at 11.0 µM,1%
same,growth inhibition,[10]; at 33.0 µM,15%
same,growth inhibition,[10]; at 100.0 µM,36%
same,growth inhibition,[11]; [16],-12%
same,growth inhibition,[11]; [17],38%
same,growth inhibition,[11]; at 50.0 µM,83.4% (active)
same,growth inhibition,[12]; [16],71% (active)
same,growth inhibition,[12]; [17],59%
same,growth inhibition,[12]; at 50.0 µM,77.2% (active)
same,growth inhibition,[13]; at 1.2 µM,-4%
same,growth inhibition,[13]; at 3.7 µM,-3%
same,growth inhibition,[13]; [16],-27%
same,growth inhibition,[13]; at 11.0 µM,5%
same,growth inhibition,[13]; at 33.0 µM,23%
same,growth inhibition,[13]; [17],90% (active)
same,growth inhibition,[13]; at 50.0 µM,84.2% (active)
same,growth inhibition,[13]; at 100.0 µM,48%
same,growth inhibition,[14]; at 1.2 µM,-8%
same,growth inhibition,[14]; at 3.7 µM,-7%
same,growth inhibition,[14]; at 11.0 µM,4%
same,growth inhibition,[14]; at 33.0 µM,41%
same,growth inhibition,[14]; at 100.0 µM,62%
same,growth inhibition,[1]; at 1.2 µM,-3%
same,growth inhibition,[1]; at 3.7 µM,-4%
same,growth inhibition,[1]; at 11.0 µM,14%
same,growth inhibition,[1]; at 33.0 µM,45%
same,growth inhibition,[1]; at 100.0 µM,57%
same,growth inhibition,[3]; [16],7%
same,growth inhibition,[3]; [17],37%
same,growth inhibition,[3]; at 50.0 µM,82.2% (active)
same,growth inhibition,[15]; at 1.2 µM,0%
same,growth inhibition,[15]; at 3.7 µM,6%
same,growth inhibition,[15]; at 11.0 µM,25%
same,growth inhibition,[15]; at 33.0 µM,45%
same,growth inhibition,[15]; at 100.0 µM,53%
